These results are taken from PubChem BioAssay (Tox21).

For experiment [1], the target named is Retinoic acid receptor RXR-alpha (Homo sapiens) (UniProt P19793). In words: qHTS assay to identify small molecule agonists of the RXR signaling pathway (AID 1159527; calls by dose curve; further: nearly all actives have a fitted effect of over 35% in size). A digest of the protocol: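 16 hr incubation of compound-treated RXR-alpha-UAS-bla HEK 293T cells (2% charcoal-stripped FBS, 37 C) preceded a 2 hr room-temperature LiveBLAzer FRET substrate step and blue/green fluorescence measurement.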
Retinoic acid receptor RXR-alpha (Homo sapiens), sequence (P19793 whole entry, looked up): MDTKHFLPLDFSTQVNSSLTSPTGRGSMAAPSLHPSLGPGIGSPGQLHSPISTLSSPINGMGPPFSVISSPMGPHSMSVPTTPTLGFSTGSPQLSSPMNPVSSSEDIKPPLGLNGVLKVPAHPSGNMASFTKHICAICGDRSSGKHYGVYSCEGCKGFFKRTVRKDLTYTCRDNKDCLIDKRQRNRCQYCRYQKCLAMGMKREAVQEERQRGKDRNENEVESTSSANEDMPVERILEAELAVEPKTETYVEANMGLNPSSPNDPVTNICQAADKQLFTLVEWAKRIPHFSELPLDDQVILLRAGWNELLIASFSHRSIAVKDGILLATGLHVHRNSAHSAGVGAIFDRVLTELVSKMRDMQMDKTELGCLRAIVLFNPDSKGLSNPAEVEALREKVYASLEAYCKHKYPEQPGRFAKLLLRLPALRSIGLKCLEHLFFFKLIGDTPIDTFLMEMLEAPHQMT
A general note: qHTS replaces the single test concentration by a dilution series.

The nature of experiment [2]: qHTS assay to identify small molecule agonists of the RXR signaling pathway - cell viability counter screen (AID 1159529). Further: nearly all actives have a fitted effect of over 50% in size. Further: potency means the concentration at half of the fitted maximal effect.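 On activity change, negative = cytotoxicity: HEK 293T cells carrying an RXR-alpha UAS beta-lactamase reporter; series mostly up to about 77 µM.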 The essentials:
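In this parallel viability measure, GeneBLAzer RXR-alpha HEK 293T cells (2% charcoal-stripped FBS) were given a 5 hr preincubation, treated with compounds 16 hr at 37 C, and read by CellTiter-Glo luminescence.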

The nature of experiment [3]: qHTS assay to identify small molecule antagonists of the retinoid acid receptor (RAR) signaling pathway - cell viability counter screen (AID 1159551). Further: nearly all actives have a fitted effect of over 35% in size. A digest of the protocol:
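Cytotoxicity counter screen: ATP content quantified by CellTiter-Glo luminescence in C3RL4 cells treated 6 hr at 37 C with compound and retinol (1 uM final). Cells plated at 1,000/well and cultured overnight before dosing.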

Experiment [4] in a line: qHTS assay to identify small molecule antagonists of the estrogen related receptor (ERR) signaling pathway (AID 1224819;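 further: luminescence from an ERR-driven luciferase reporter measured with One-Glo reagent; series mostly up to about 46 µM; nearly all actives have a fitted effect of over 50% in size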). A digest of the protocol:
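LOPAC library screened for antagonism as reduced One-Glo luminescence in ERR reporter cells (2,000/well). Compounds were added after 6 h pre-incubation and left 18 h at 37C; reading followed a 30 min room-temperature reagent step.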

The nature of experiment [5]: qHTS assay to identify small molecule agonists of the estrogen related receptor (ERR) signaling pathway (AID 1224820). The essentials:
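Luminescence readout (One-Glo, 30 min RT) from NTP-supplied ERR cell line exposed to compounds for 18 h at 37 C. Cells seeded 2,000 per well and pre-incubated 6 h before pin-tool compound transfer.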

Experiment [6] concerns estrogen-related receptor alpha (ERRalpha) with PGC-1alpha coactivator, human. In words: qHTS assay to identify small molecule antagonists of the estrogen related receptor signaling pathway with the pleiotropic PPARgamma coactivator (PGC) (AID 1224821; calls by dose curve;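 further: series mostly up to about 46 µM; lower luminescence signal means antagonism of PGC/ERR signalling; nearly all actives have a fitted effect of over 50% in size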). The essentials:
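PGC/ERR reporter cells; 6 h pre-incubation 37 C/5% CO2; pin-tool compound in DMSO, 18 h 37 C; One-Glo added, 30 min RT; luminescence read. qHTS antagonist mode.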

Experiment [7] in a line: qHTS assay to identify small molecule agonists of the estrogen related receptor signaling pathway with the pleiotropic PPARgamma coactivator (PGC) (AID 1224823). The essentials: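 Luminescence readout (One-Glo, 30 min RT) from PGC/ERR cell line treated 18 h at 37 C with pin-tool-delivered DMSO compound solutions; cells plated 6 h before dosing. Quantitative HTS format.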

A short description of experiment [8]: qHTS assay to identify small molecule antagonists of the estrogen related receptor (ERR) signaling pathway from Tox21 library - cell viability counter screen (AID 1224834). Further: nearly all actives have a fitted effect of over 30% in size. Further: potency means the concentration at half of the fitted maximal effect. A digest of the protocol:
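CellTiter-Fluor fluorescence, read after 30 min at 37 C, measures viability of ERR cells. Cells plated at 2,000/well and incubated 6 h before pin-tool compound addition, then exposed 17.5 hours at 37 C.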

A short description of experiment [9]: qHTS assay to identify small molecule agonists of the constitutive androstane receptor (CAR) signaling pathway - cell viability counter screen (AID 1224836). Further: nearly all actives have a fitted effect of over 45% in size. Further: potency means the concentration at half of the fitted maximal effect. On viability change, negative = cytotoxic: series mostly up to about 92 µM. A digest of the protocol:
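Using CellTiter-Fluor, viability of HepG2 cells harbouring hCAR and CYP2B6-2.2kb was measured following 23 h incubation with a 15-concentration compound series plus PK11195 (0.75 uM final).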

A short description of experiment [10]: qHTS assay to identify small molecule antagonists of the constitutive androstane receptor (CAR) signaling pathway - cell viability counter screen (AID 1224837). Further: nearly all actives have a fitted effect of over 45% in size. Further: potency means the concentration at half of the fitted maximal effect. On activity change, negative = cytotoxicity: series mostly up to about 92 µM. A digest of the protocol: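 Cytotoxicity counter-screen: CellTiter-Fluor fluorescence after 23 h compound exposure (15-point qHTS) in double-stable HepG2-CYP2B6-hCAR cells, with 50 nM CITCO added.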

Experiment [11] concerns the target Nuclear receptor subfamily 1 group I member 3 (Homo sapiens) (UniProt Q14994). In words: qHTS assay to identify small molecule agonists of the constitutive androstane receptor (CAR) signaling pathway (AID 1224839).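 Further: HepG2 cells stably carrying human CAR and a CYP2B6 luciferase reporter; series mostly up to about 92 µM; nearly all actives have a fitted effect of over 15% in size.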 The essentials: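 Double-stable HepG2 cells (hCAR, CYP2B6-2.2kb) seeded 4 h before compound addition. Exposure 24 h with 0.75 uM PK11195 final. Luciferase detected by ONE-Glo.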

The nature of experiment [12]: qHTS assay to identify small molecule antagonists of the estrogen related receptor signaling pathway with the pleiotropic PPARgamma coactivator (PGC) from Tox21 10K library - cell viability counter screen (AID 1224840; active means well fitted cell-killing curve with a large enough effect in the repeat runs, not every such curve was filed as active; further: nearly all actives have a fitted effect of over 40% in size; further: potency means the concentration at half of the fitted maximal effect). A digest of the protocol: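 Counter-screen for cytotoxicity: after 17.5 h compound exposure at 37 C, CellTiter-Fluor reagent added to PGC/ERR cells for 30 min and fluorescence read. Cells were seeded at 2,000 per well 6 h before dosing.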

Experiment [13] can be described thus: qHTS assay to identify small molecule antagonists of the retinoic acid receptor (RAR) signaling pathway (AID 1159552; further: nearly all actives have a fitted effect of over 50% in size). The essentials: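 C3RL4 RARE-luc cells, overnight plating; retinol 1 uM final added right after compound; 6 hr 37 C; luciferase read at 30 min RT.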
Experiment [14] in a line: qHTS assay to identify small molecule agonists of the retinoic acid receptor (RAR) signaling pathway (AID 1159553). The essentials:
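Luminescence was measured 30 min after luciferase reagent addition at room temperature. Before that, C3RL4 reporter cells (1,000 per well, plated overnight) were treated with compound for 6 hr at 37 C and 5% CO2.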

In experiment [15] the target is Nuclear receptor subfamily 1 group I member 3 (Homo sapiens) (UniProt Q14994). In words: qHTS assay to identify small molecule antagonists of the constitutive androstane receptor (CAR) signaling pathway (AID 1224838).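 Further: HepG2 cells stably expressing hCAR with CYP2B6 luciferase reporter stimulated by CITCO; nearly all actives have a fitted effect of over 40% in size.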 A digest of the protocol: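 Antagonism measured as luciferase signal (ONE-Glo, 30 min, room temperature) in CAR-stimulated cells: HepG2-CYP2B6-hCAR double-stable line exposed 24 hr at 37 C to compound in a 15-point series plus 50 nM CITCO.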
Nuclear receptor subfamily 1 group I member 3 (Homo sapiens), sequence (Q14994 whole entry, looked up): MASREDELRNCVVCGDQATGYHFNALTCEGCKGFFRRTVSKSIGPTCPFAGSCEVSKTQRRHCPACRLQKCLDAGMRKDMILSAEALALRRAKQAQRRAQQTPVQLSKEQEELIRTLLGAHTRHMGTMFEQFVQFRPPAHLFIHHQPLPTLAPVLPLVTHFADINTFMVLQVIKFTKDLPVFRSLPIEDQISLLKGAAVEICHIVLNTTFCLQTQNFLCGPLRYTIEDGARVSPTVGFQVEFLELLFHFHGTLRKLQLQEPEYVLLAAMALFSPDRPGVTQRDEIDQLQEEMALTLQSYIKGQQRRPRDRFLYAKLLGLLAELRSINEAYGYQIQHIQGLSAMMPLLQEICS

A short description of experiment [16]: qHTS assay to identify small molecule antagonists of the estrogen related receptor signaling pathway with the pleiotropic PPARgamma coactivator (PGC) from Tox21 10K library (AID 1224841; call rule not given here). The essentials:
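Luminescence (One-Glo, 30 min at room temperature) after 18 h compound treatment at 37 C of PGC/ERR reporter cells plated at 2,000 cells/well and settled 6 h beforehand.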

A short description of experiment [17]: qHTS assay to identify small molecule agonists of the estrogen related receptor signaling pathway with the pleiotropic PPARgamma coactivator (PGC) from Tox21 10K library (AID 1224842). Further: nearly all actives have a fitted effect of over 15% in size. A digest of the protocol: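 PGC/ERR reporter cell line, 2,000 cells per well, incubated 6 h at 37 C before 23 nL compound in DMSO was added. After 18 h at 37 C, One-Glo luminescence read following 30 min at room temperature.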

The nature of experiment [18]: qHTS assay to identify small molecule antagonists of the estrogen related receptor (ERR) signaling pathway - cell viability counter screen (AID 1224818). Further: series mostly up to about 46 µM. The essentials: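 Cytotoxicity counter screen: fluorescence from CellTiter-Fluor, added after 17.5 h compound exposure at 37 C and read 30 min later. ERR cell line seeded at 2,000 cells/well, preincubated 6 h before dosing.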

Experiment [19] is described as follows: qHTS assay to identify small molecule antagonists of the estrogen related receptor signaling pathway with the pleiotropic PPARgamma coactivator (PGC) cell viability counter screen (AID 1224822; further: series mostly up to about 46 µM). A digest of the protocol: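 Viability counter-screen read by fluorescence intensity after 30 min with CellTiter-Fluor at 37 C; PGC/ERR reporter cells were exposed to compounds for 17.5 h at 37 C following a 6 h preincubation.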

Experiment [20] concerns the target Luciferin 4-monooxygenase (Photinus pyralis) (UniProt P08659). In words: qHTS assay to identify small molecule inhibitors of firefly luciferase (AID 1224835). Further: series mostly up to about 120 µM; nearly all actives have a fitted effect of over 25% in size. A digest of the protocol:
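Biochemical qHTS: compounds run as interplate titrations against purified firefly enzyme, with D-luciferin and ATP each at its KM concentration. Light output recorded by CCD imaging.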

Several values for one entry are separate records, joined by “and”; a condition that tells them apart may be missing. Equal values may be shown once. Results filed as inconclusive are left out. Some structures have more than one record in an assay (separate samples or runs), and their calls can disagree. Activity calls are given as the source filed them. Unless noted, the call rests on the fitted dose curve; in most records, active means well fitted curve in the direction sought with a large enough effect in the repeat runs; inconclusive means weak or mixed curves; inactive means no such curve, though single readings can be large; an effect the other way counts as inactive or inconclusive.
On the % scale 0 is the no-effect control and ±100 the full control effect.

Luciferin 4-monooxygenase (Photinus pyralis), sequence (P08659 whole entry, looked up): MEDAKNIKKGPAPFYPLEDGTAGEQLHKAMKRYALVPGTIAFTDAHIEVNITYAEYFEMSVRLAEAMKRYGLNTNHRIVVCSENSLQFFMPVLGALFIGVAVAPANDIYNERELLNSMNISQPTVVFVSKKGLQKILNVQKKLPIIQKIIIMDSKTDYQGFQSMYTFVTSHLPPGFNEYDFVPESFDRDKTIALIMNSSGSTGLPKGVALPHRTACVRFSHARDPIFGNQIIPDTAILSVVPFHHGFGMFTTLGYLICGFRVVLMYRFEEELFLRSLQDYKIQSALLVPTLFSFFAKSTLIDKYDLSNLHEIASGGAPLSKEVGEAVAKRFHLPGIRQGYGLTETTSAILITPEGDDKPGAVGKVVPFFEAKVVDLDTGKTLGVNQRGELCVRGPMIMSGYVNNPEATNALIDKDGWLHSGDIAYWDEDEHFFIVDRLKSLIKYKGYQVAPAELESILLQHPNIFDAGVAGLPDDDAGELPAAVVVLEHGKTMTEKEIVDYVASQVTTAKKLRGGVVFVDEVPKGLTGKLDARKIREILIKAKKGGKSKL

For `CN(C)CCCN1c2ccccc2CCc2ccc(Cl)cc21`, the Potency entry in experiment [1] and in experiment [11] was “inactive” each time. In addition, the Potency in experiment [2] was 38.9 µM (active); in experiment [8] it was 54.5 µM (active) and 23.7 µM (active); in experiment [9], 48.6 µM (active) and 29.8 µM (active); in [10], 48.6 µM (active); in experiment [12] it was 54.5 µM (active) and inactive. For the same compound, the call in [3], in experiment [4], in experiment [5], in experiment [6] and in experiment [7] was inactive.

As for `CC(=O)c1ccccc1O`, the Potency result in experiment [1], in [2], in [13], in experiment [14], in [8] and in experiment [9] was “inactive” each time. Besides, the Potency result in experiment [10], in experiment [15], in experiment [11], in experiment [12] and in [16] was “inactive” throughout. The result in experiment [3] and in [17] was inactive.

`Cn1c(N)c(N=O)c(=O)n(C)c1=O`: the Potency result in [1], in [2], in [13], in experiment [14], in experiment [8] and in [9] was “inactive” each time. The Potency result in [10], in experiment [15], in [11], in experiment [12] and in [16] was “inactive” in each case. Further, the compound was called inactive in [3] and in experiment [17].

Turning to `CCN1CCC[C@H]1CNC(=O)c1cc(S(N)(=O)=O)ccc1OC`, the Potency result in experiment [2], in experiment [13], in [14], in [8], in [20] and in experiment [9] was “inactive” each time. Besides, the Potency entry in experiment [10], in experiment [15], in experiment [11] and in [12] was “inactive” each time. Besides, the compound was called inactive in [3], in [18] and in [19].

In the case of `CC(C)CCCC(C)N` (stereo not drawn), the Potency entry in experiment [1], in [2], in [13], in experiment [14], in experiment [8] and in experiment [9] was “inactive” in each case. In addition, the Potency entry in [10], in experiment [15], in experiment [11], in experiment [12] and in experiment [16] was “inactive” in each case. Besides, the compound was classed as inactive in [3] and in experiment [17].

Consider `CC(=O)OCC(=O)[C@@]1(O)CCC2C3CCC4=CC(=O)CC[C@]4(C)C3[C@@H](O)C[C@@]21C` (stereo partly drawn), for which the Potency entry in experiment [1], in experiment [2], in [13], in [14], in [8] and in [9] was “inactive” each time. Moreover, the Potency entry in experiment [10], in [15], in experiment [11], in experiment [12] and in experiment [16] was “inactive” in each case. In addition, the result in experiment [3] and in [17] was inactive.

For `COc1ccccc1OCC(O)CN1CCN(CC(=O)Nc2c(C)cccc2C)CC1` (stereo not drawn), the Potency result in experiment [2], in [13], in experiment [14], in [8], in [20] and in experiment [9] was “inactive” throughout. The Potency entry in [10], in [15], in [11] and in experiment [12] was “inactive” throughout. Further, the compound was classed as inactive in experiment [3], in [18] and in [19].

For `CCCCC(CC)COC(=O)c1ccccc1O` (stereo not drawn), the Potency entry in [1], in experiment [2], in experiment [13], in [14], in experiment [8] and in experiment [9] was “inactive” each time. For the same compound, the Potency result in experiment [10], in experiment [15], in [11], in [12] and in experiment [16] was “inactive” each time. Moreover, the compound was classed as inactive in experiment [3] and in experiment [17].

Turning to `N[C@H](C(=O)O)c1ccc(O)cc1`, the Potency result in experiment [1], in experiment [2] and in experiment [14] was “inactive” each time. Also, the activity change, negative = cytotoxicity in experiment [3] is 1.22% [at 19 µM] (inactive); in experiment [10], 4.98% [at 19 µM] (inactive). Also, the activity, negative = inhibition was -7.38% [at 19 µM] (inactive) in experiment [13], -5.61% [at 19 µM] (inactive) in experiment [15] and 1.15% [at 19 µM] (inactive) in experiment [16]. Further, the viability change, negative = cytotoxic in experiment [8] was -0.517% [at 19 µM] (inactive); in experiment [9], -1.44% [at 19 µM] (inactive); in [12], -4.51% [at 19 µM] (inactive). For the same compound, the activation in experiment [11] was -0.259% [at 19 µM] (inactive).

On to `CC/C=C\CC/C=C/C(OCC)OCC`, for which the Potency entry in experiment [1], in experiment [2], in experiment [13], in experiment [14], in experiment [8] and in experiment [9] was “inactive” in each case. In addition, the Potency entry in [10], in experiment [15], in [11], in [12] and in experiment [16] was “inactive” throughout. In addition, the compound was called inactive in experiment [3] and in experiment [17].
